We go through 32 compounds from PubChem BioAssay (NCATS).

Records with an inconclusive call do not appear. Unmarked numbers belong to inactive results. Calls of active or inactive are those of the source. The call rests on the fitted dose curve; in most records, active means well fitted cell-killing curve with a large enough effect; inconclusive means small, poorly fitted or top-dose-only effect, or effect the other way; inactive means flat fitted curve, though single readings scatter.
On the % scale 0 is the no-effect control and ±100 the full control effect; potency means the concentration at half of the fitted maximal effect.

The assay has as its system HeLa. The assay is described as follows: Primary qHTS to identify gynecologic anti-cancer compounds using libraries of approved drugs and bioactive compounds (AID 1345084). Further: nearly all actives have a fitted effect of over 55% in size. The note with it: Gynecologic cancer cell panel viability, ATPlite luminescence, 48 h; series mostly up to 57.5 µM; activity change, negative = cytotoxicity: at the top concentration. The procedure, abridged: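 Measured: luminescence after ATPlite addition (15 min, RT). Exposure: 48 h, 37 C, 5% CO2.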
As for `CCNC1(C(N)=O)CN(c2nc(C)nc3c(-c4ccc(Cl)cc4)c(-c4ccccc4Cl)nn23)C1`, the “activity change, negative = cytotoxicity” value is -1.61%.
On the same count and under the same terms, to `O=C([C@@H]1CCCN(c2ccc3[nH]c(C4(n5cc(Cl)cn5)CC4)nc3n2)C1)N1CCCC1` belongs -4.17%.
Still for that read-out and setting: as for `Cn1ccc(NC(=O)c2cc(Oc3ccc(C(=O)N4CCC4)c(F)c3)c3c(c2)OC(C)(C)C3)n1`, the figure is 23.4%; as for `CC1(CO)CC2C(O)C3=C(CC(C)(O)C2C1)C(=O)OC3` (configuration not stated), -0.876%; as for `C[C@@H]1O[C@@H](O[C@H]2[C@@H]3C=CO[C@@H](O[C@@H]4O[C@H](CO)[C@@H](O)[C@H](O)[C@H]4O)[C@@H]3[C@@]3(CO)O[C@@H]23)[C@H](O)[C@H](OC(=O)/C=C/c2ccccc2)[C@H]1O`, -15.6% [at 25.3 µM].
As to `CC(=O)O[C@@H]1CC2C(/C=C(\C)C(=O)[C@@]3(O)C[C@@H](C)[C@H](OC(=O)c4ccccc4)C3/C=C/1C)C2(C)C` (some centres not stated), the “activity change, negative = cytotoxicity” value is -3.86% [at 25.3 µM].
Consider `COCCCNC(=O)c1ccc(Cn2c(=O)c3ccccc3n(Cc3ccc(C(C)C)cc3)c2=O)cc1`, for which the “activity change, negative = cytotoxicity” value was 11.2%.
On to `Cc1ccc(C(C)C)c(O[C@@H]2O[C@H](CO)[C@@H](O)[C@H](O)[C@H]2O)c1`, for which the “activity change, negative = cytotoxicity” value is -0.957% [at 38.5 µM].
Consider `O=C(Nc1ccccc1)N1CCC(Cc2cnc3ccccc3c2)CC1`, for which the “activity change, negative = cytotoxicity” value is -4.82%.
The same measure, in the same setting: to `CN(C)CCOc1cc(NS(=O)(=O)c2c(Cl)cc(C(F)(F)F)cc2Cl)ccc1Cl` belongs -2.98%.
With `COc1ccc(NC(=O)C2C[C@H](C)CC[C@H]2C(C)C)cc1` (some centres not stated), the “activity change, negative = cytotoxicity” value is 12.5%.
Turning to `Cc1noc(-c2ccc(-c3ccc(CC(=O)O)cc3)cc2)c1NC(=O)O[C@H](C)c1ccccc1Cl`, the “activity change, negative = cytotoxicity” value was -14%.
On the same count and under the same terms, to `Cc1cccc(N2CCN(C(=O)c3cc(S(=O)(=O)N(C)C)ccc3N3CCCC3)CC2)c1C` belongs -4.58%; to `C[C@]12CC[C@@H]3c4ccc(O)c(O)c4CC[C@H]3[C@@H]1CCC2=O`, 8.71%; to `O=C(Nc1ccccc1)c1ccc(Nc2nnc(-c3ccc(O)cc3)c3ccccc23)cc1`, -8.15%.
Consider `CC1(NC(=O)c2ccc(C#Cc3cccc(F)c3)cn2)COC1`, for which the “activity change, negative = cytotoxicity” value was -15.9%.
With `COc1ccc(S(=O)(=O)N2CCC[C@H]2C(=O)Nc2cc(C)cc(C)c2)cc1`, the “activity change, negative = cytotoxicity” value was 17.6%.
As to `COc1cc(C2OC(c3ccc(OC)c(OC)c3)C(C)C2C)ccc1O` (configuration not stated), the “activity change, negative = cytotoxicity” value was -4.46% [at 38.5 µM].
For the compound `C#CCCCn1cc(-c2cccc3c2N[C@H](C)CC(=O)N3)cn1`, the Potency is 891 nM (active).
On to `CC(=O)O[C@@H]1[C@@H](O)[C@H](O[C@@H]2[C@@H](O)[C@@H](O)[C@H](O[C@H]3[C@H](O[C@H]4[C@H](O[C@H]5CC[C@@]6(C)C(CC[C@]7(C)C6CC=C6[C@@H]8CC(C)(C)CC[C@]8(C(=O)O)CC[C@]67C)[C@]5(C)CO)O[C@H](CO)[C@@H](O)[C@@H]4O)OC[C@@H](O)[C@@H]3O)O[C@H]2C)OC[C@H]1O` (some centres not stated), for which the activity change, negative = cytotoxicity was 2.05% [at 11.6 µM].
Consider `CCC/C=C/C(=O)O[C@H]1CC(C)(C)CC2[C@@]13[C@H](O)C[C@]1(C)[C@@]2(CCC2[C@@]4(C)CC[C@H](O[C@@H]5O[C@H](C(=O)O)[C@@H](O)[C@H](O[C@@H]6O[C@H](CO)[C@H](O)[C@H](O)[C@H]6O[C@@H]6O[C@@H](C)[C@H](O)[C@@H](O)[C@H]6O[C@@H]6OC[C@](O)(CO)[C@H]6O)[C@H]5O[C@@H]5O[C@H](CO)[C@H](O)[C@H](O)[C@H]5O)C(C)(C)C4CC[C@]21C)O[C@H]3O` (some centres not stated), for which the activity change, negative = cytotoxicity was 4.5% [at 6.55 µM].
`Cc1ccc(-c2ncc[nH]2)cc1NC(=O)c1ccc(OCc2ccccn2)cc1`: the “activity change, negative = cytotoxicity” value was 11.1%.
`COc1cc(CCc2ccc(OCC=C(C)C)cc2)cc(OC)c1OC`: the “activity change, negative = cytotoxicity” value was -5.32% [at 38.5 µM].
For `CNC(=O)COC(=O)N1CCC(CCc2ccc(Cl)cc2)CC1`, the “activity change, negative = cytotoxicity” value is -1.39%.
Still for that read-out and setting: as for `COC1C=C(C)C(O)(CO)C2(C)CCCC(C)(C)C12` (configuration not stated), the figure is -8.7%.
`O=C(O)c1ccc(S(=O)(=O)N(Cc2ccc(OC(F)(F)F)cc2)c2ncc(C(F)(F)F)cc2Cl)cc1`: the “activity change, negative = cytotoxicity” value is -1.93%.
Same read-out and setting: to `C=C(C)C(=O)O[C@H]1[C@H]2C(=C)C(=O)O[C@@H]2/C=C(\CO)CC/C=C(/C=O)[C@@H]1O` belongs 2.06% [at 38.5 µM]; to `C=C[C@]1(C)C[C@H](O)[C@H]2C(=C)C(=O)O[C@@H]2[C@H]1C(=C)CO`, 0.675%.
Turning to `COC(=O)c1ccnc(-c2cc(C(=O)Nc3ccc(C4(N)CC4)cc3)ccn2)c1`, the “activity change, negative = cytotoxicity” value was 11.4%.
On the same count and under the same terms, to `O=C(Nc1ccc2[nH]c(=O)oc2c1)C(=O)N1CCC(Cc2ccc(F)cc2)CC1` belongs -1.03%; to `O=C(Nc1cccnn1)N1CCN(c2nccc(-c3ccc(F)c(F)c3)n2)CC1`, -4.13% [at 116 µM]; to `O=C(Nc1cc(C(F)(F)F)ccc1N1CCCCC1)c1ccncc1`, -2.21%.
